Shiga inhibitor: inhibitors of Shiga toxin in Vero cells; Vero cells, Shiga toxin protein synthesis inhibition reporter; inhibition, % at 38.7 µM; 9.2% of 290,000 active; in the data active = inhibition mostly above about 28%, no sharp cut-off; inactive = mostly below about 43%
Pf growth 48h: P. falciparum growth inhibition at 48 hours (one generation). Potency, µM (series often up to 28.7 µM), hits mostly inhibitors. 5.9% of 310,000 active. P. falciparum luciferase growth in erythrocytes, 48 h
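Growth was read as firefly luciferase luminescence after a 48 h, 37 C, 5% CO2 exposure of compounds to reporter-bearing P. falciparum cultures (0.1% parasitemia, 2% hematocrit final) in Albumax-supplemented RPMI 1640.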
Giardia FBPA inh: inhibitors of Giardia lamblia fructose-1,6-bisphosphate aldolase. AID 2451. purified Giardia FBPA. Potency, µM (series often up to 59.6 µM), most hits filed as inhibitors. 0.71% of 290,000 active; also: nearly all actives have a fitted effect of over 55% in size
Target sequence (A8B2U2 whole entry, looked up): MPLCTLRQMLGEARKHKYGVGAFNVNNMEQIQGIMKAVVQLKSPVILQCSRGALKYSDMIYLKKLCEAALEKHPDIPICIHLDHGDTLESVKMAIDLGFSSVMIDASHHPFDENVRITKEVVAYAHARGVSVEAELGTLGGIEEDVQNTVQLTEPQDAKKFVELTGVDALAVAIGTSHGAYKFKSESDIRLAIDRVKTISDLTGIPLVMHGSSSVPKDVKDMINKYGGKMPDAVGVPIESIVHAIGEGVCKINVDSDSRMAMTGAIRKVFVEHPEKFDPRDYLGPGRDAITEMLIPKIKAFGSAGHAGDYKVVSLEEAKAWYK
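Giardia FBPA (40 nM reagent) was preincubated 10 min at RT with compound (up to 57.5 uM final), then substrate plus GAPDH/TPI/NAD/arsenate coupling system with diaphorase/resazurin was added; resorufin fluorescence (525/598 nm) was read after 20 min.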
CHX counter: counter-screen hit for Shiga toxin inhibitors, cycloheximide; AID 2314; cell reporter, cycloheximide protein synthesis inhibition counterscreen; max response, %; 12% of 300,000 active; in the data active = max response mostly above about 13%, no sharp cut-off; inactive = mostly below about 14%; also: read at 38.3 µM for the half of the compounds with a filed dose
Pf growth 96h: P. falciparum growth inhibition at 96 hour, primary screen for plastid delayed-death inhibitors; AID 504834; 6.9% of 320,000 active; Potency, µM (titrated, usually from 28.7 µM), most hits filed as inhibitors; P. falciparum luciferase reporter growth, 96 h
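Parasite growth measured via integrated firefly luciferase reporter in P. falciparum. Infected erythrocytes at 2% hematocrit, 0.05% parasitemia final were treated 96 hours at 37 C under 5% CO2, and luminescence was read.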
NS1 function inh: influenza NS1 inhibition; 0.4% of 270,000 active; Potency, µM (series often up to 46.1 µM); calls by dose curve; also: actives are rising curves; nearly all actives have a fitted effect of over 50% in size
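Compounds were scored for reversing the slow growth caused by influenza A NS1 in S. cerevisiae, measured by optical density at 600 nm. Assay medium contained 2% galactose at pH 6.0; NS1-free yeast of the same strain were the positive control.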
Hits are given with their value; 0 = inactive; ? = inconclusive; - = not tested or not shown; [ ] = remark or other dose. Shown are actives, neighbours in structure and some others; about 21% of the full set was active somewhere. Unless noted, calls follow the shape of the dose curve; as a rule, active = well fitted curve in the direction sought with a large enough effect; inconclusive = small, poorly fitted or top-dose-only effect, or another doubt; inactive = no such curve, though single readings can be large; an effect the other way counts as inactive or inconclusive.

SMILES | Shiga inhibitor | Pf growth 48h | Giardia FBPA inh | CHX counter | Pf growth 96h | NS1 function inh
CC(NC(=O)C1CCN(c2nnc(N3CCCC3=O)s2)CC1)c1ccccc1 (centres undefined) | 0 | ? | 0 | 0 | 0 | 0
Cc1cc(C)cc(NC(=O)COC(=O)CCn2c(C)csc2=O)c1 | - | 0 | - | - | ? | -
Cc1ccc(C(=O)c2coc3ccc(O)c(Cl)c23)cc1 | 72 | - | ? | 36 | 0 | 0
CC(C)(C)OC(=O)NCCCC[C@H](NC(=O)c1nc[nH]c1C(=O)NC1CCN(C(=O)OC(C)(C)C)CC1)C(=O)OC(C)(C)C | 0 | 2.08µM | 0 | 0 | 2.33µM | 0
Cc1ccc(NC(=O)c2c(C(F)(F)F)nn(C)c2SCc2ccc(Cl)cc2)cc1C | 46 | ? | 0 | 22 | ? | 0
CCCCCCCC/C=C\CCCCCCCC(=O)NCCCC(=O)O | - | - | 0 | - | - | -
O=C(CN(C(=O)c1csnn1)c1ccc(F)c(Cl)c1)NC1CCCC1 | 0 | 0 | 0 | 0 | ? | 0
COc1ccccc1OCC(=O)NC1CCCc2ccccc21 (centres undefined) | 0 | 0 | 0 | 0 | 0 | 0
O=C(N/N=C1/C[C@@H](O)[C@@H](O)[C@@H]2[C@H]3C(=O)N(c4ccc(F)cc4F)C(=O)[C@@H]3CC[C@@H]12)OCc1ccccc1 | - | - | 0[12.9 µM] | - | - | -
Cc1c(C(=O)N2CCC3(CC2)OCCO3)oc2ccccc12 | 0 | 0 | 0 | 0 | 0 | 0
O=C(c1cc(COc2cccc(C(F)(F)F)c2)on1)N1C[C@H]2CC[C@H]1C2 | 80 | 0 | - | 30 | 0 | 0
O=[N+]([O-])c1ccccc1N/N=C\c1ccccc1Cl | 41 | 0 | 0 | 26 | 0 | 0
CCOc1ccc(C(=O)CC(=O)C(=O)NCCc2ccc(OC)c(OC)c2)cc1 | 0 | 13µM | 0 | 0 | 0 | 0
CC1CCCC(NC(=O)c2cccc(S(=O)(=O)N3CCN(c4ccccc4)CC3)c2)C1C (centres undefined) | - | ? | - | - | 0 | -
COc1ccc(-n2c(SCC(=O)Nc3cc(C)on3)nc3c([nH]c4ccccc43)c2=O)cc1OC | 0 | 10µM | 0 | 0 | 6.6µM | 0
O=C(O)CCS(=O)(=O)c1nc(-c2cccs2)cc(C(F)(F)F)n1 | 0 | - | 0 | 0 | ? | 0
COc1ccc(OC)c(NC(=O)c2cnc3n(c2=O)CCS3)c1 | 0 | - | 0 | 0 | 8.28µM | 0

Compound activity: PubChem BioAssay, National Center for Advancing Translational Sciences (NCATS)
